The source made the active and inactive calls. Rule for the calls: active = hit-call score of the fitted dose curve at least 0.9, where 1 is the maximum; inactive = score below 0.9.
How the values were obtained:
Details in all cases: mRNA level, 48 h; actives raise or lower the signal
[1] = read-out: ATP-citrate lyase (ACLY), ACLY (gene 47); experiment: LTEA_HepaRG_ACLY: Life Technologies and Expression Analysis (LTEA) Assay for ATP-citrate lyase (ACLY) using HepaRG (AID 2283466)
Method in brief: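 qRT-PCR readout of ACLY transcript after 48 h chemical treatment of HepaRG cells; expression normalized to three housekeeping genes. Eight-point half-log series, highest 100 uM, 0.5% DMSO vehicle. Gain or loss fitted against DMSO baseline.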

[2] = read-out: Peroxisomal acyl-coenzyme A oxidase 1 (ACOX1) gene, ACOX1 (gene 51); experiment: LTEA_HepaRG_ACOX1: Life Technologies and Expression Analysis (LTEA) Assay for Peroxisomal acyl-coenzyme A oxidase 1 (ACOX1) gene using HepaRG (AID 2283467)
Method in brief: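 HepaRG, 48 h chemical exposure, 8-pt half-log series from 100 uM top, 0.5% DMSO vehicle, duplicates. Readout: ACOX1 mRNA by Fluidigm qRT-PCR, housekeeping-normalized; bidirectional fit vs DMSO baseline.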

[3] = read-out: Alkaline Phosphatase, Placental (ALPP) gene, ALPP (gene 250); experiment: LTEA_HepaRG_ALPP: Life Technologies and Expression Analysis (LTEA) Assay for Alkaline Phosphatase, Placental (ALPP) gene using HepaRG (AID 2283468);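 for AC50: differentiated human HepaRG liver cells in serum-free induction medium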
Method in brief: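 Expression of ALPP was quantified by qRT-PCR against three housekeeping genes in human HepaRG cultures treated for 48 h with an eight-point concentration series up to 100 uM. Activity in either direction was fitted relative to 0.5% DMSO.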

[4] = read-out: Bcl-2 (BAD) gene, BAD (gene 572); experiment: LTEA_HepaRG_BAD: Life Technologies and Expression Analysis (LTEA) Assay for Bcl-2 (BAD) gene using HepaRG (AID 2283469)
Method in brief: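 HepaRG, 48 h exposure, 8-pt half-log curve from 100 uM in 0.5% DMSO, duplicates. Readout: TaqMan qRT-PCR for BAD mRNA, housekeeping-normalised (ACTB/GAPDH/POLR2A); gain or loss fitted against DMSO baseline.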

[5] = read-out: Bcl-2 (BAX) gene, BAX (gene 581); experiment: LTEA_HepaRG_BAX: Life Technologies and Expression Analysis (LTEA) Assay for Bcl-2 (BAX) gene using HepaRG (AID 2283470)
Method in brief: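 Human HepaRG cells treated in duplicate for 48 h across eight concentrations (max 100 uM, 0.5% DMSO); BAX expression measured by qRT-PCR.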

[6] = read-out: adenosine kinase (ADK) gene, ADK (gene 132); experiment: LTEA_HepaRG_ADK: Life Technologies and Expression Analysis (LTEA) Assay for adenosine kinase (ADK) gene using HepaRG (AID 2283471)
Method in brief: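 Read-out is ADK transcript level measured by qRT-PCR and normalised to three housekeeping genes. Cells are human HepaRG, dosed for 48 h at up to 100 uM in 0.5% DMSO. Gain or loss of signal is fitted against DMSO controls.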

[7] = read-out: Alpha-fetoprotein (AFP) gene, AFP (gene 174); experiment: LTEA_HepaRG_AFP: Life Technologies and Expression Analysis (LTEA) Assay for Alpha-fetoprotein (AFP) gene using HepaRG (AID 2283472)
Method in brief: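 Measures AFP mRNA change in HepaRG after 48 h chemical exposure (8 half-log concentrations, highest 100 uM, 0.5% DMSO). Fold change relative to DMSO, fitted in both directions.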

BCL2L11 (gene 10018) = experiment: LTEA_HepaRG_BCL2L11: Life Technologies and Expression Analysis (LTEA) Assay for Bcl-2 (BCL2L11) gene using HepaRG (AID 2283473)
Method in brief: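 Cells were plated, cultured 48 h, switched to serum-free induction medium, then dosed in duplicate for 48 h at eight half-log concentrations up to 100 uM. Lysates underwent RNA isolation and TaqMan qRT-PCR; gain or loss versus DMSO was fitted.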

[8] = read-out: Apolipoprotein A-V (APOA5) gene, APOA5 (gene 116519); experiment: LTEA_HepaRG_APOA5: Life Technologies and Expression Analysis (LTEA) Assay for Apolipoprotein A-V (APOA5) gene using HepaRG (AID 2283474)
Method in brief: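 Human liver HepaRG cells are treated 48 h with test chemicals (100 uM top, half-log dilutions, 0.5% DMSO). APOA5 mRNA induction or loss is measured by qRT-PCR relative to vehicle.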

[9] = read-out: Apoptosis regulator Bcl-2 (Homo sapiens) (UniProt P10415); experiment: LTEA_HepaRG_BCL2: Life Technologies and Expression Analysis (LTEA) Assay for Bcl-2 gene using HepaRG (AID 2283475)
Method in brief: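 Each chemical was tested in duplicate on HepaRG cultures held in serum-free induction medium for 48 h, highest concentration 100 uM with half-log dilutions. Transcript levels came from multiplexed qRT-PCR, normalised to housekeeping genes; activity was scored in either direction relative to DMSO.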

[10] = read-out: Bcl-2 (BID) gene, BID (gene 637); experiment: LTEA_HepaRG_BID: Life Technologies and Expression Analysis (LTEA) Assay for Bcl-2 (BID) gene using HepaRG (AID 2283476)
Method in brief: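 Assay used HepaRG hepatic cells treated 48 h in serum-free medium with half-log dilutions from 100 uM. Endpoint: BID mRNA, qRT-PCR, normalized to ACTB/GAPDH/POLR2A.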

Caspase-3 (Homo sapiens) = Caspase-3 (Homo sapiens) (UniProt P42574); experiment: LTEA_HepaRG_CASP3: Life Technologies and Expression Analysis (LTEA) Assay for cysteine-aspartic acid protease (CASP3) using HepaRG (AID 2283477)
Method in brief: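 In HepaRG liver cells dosed for 48 h at up to 100 uM (eight-point, duplicate), CASP3 expression changes are scored by qRT-PCR. Activity is fitted in both directions with 0.5% DMSO as baseline.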

[11] = read-out: Cytochrome P450 (CYP24A1), CYP24A1 (gene 1591); experiment: LTEA_HepaRG_CYP24A1: Life Technologies and Expression Analysis (LTEA) Assay for Cytochrome P450 (CYP24A1) using HepaRG (AID 2283478)
Method in brief: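 Human liver HepaRG cultures receive each chemical for 48 h across an eight-point half-log series topping at 100 uM in 0.5% DMSO. Induction or suppression of CYP24A1 mRNA is scored relative to vehicle after housekeeping-gene normalization.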

[12] = read-out: Cytochrome P450 (CYP1A2), CYP1A2 (gene 1544); experiment: LTEA_HepaRG_CYP1A2: Life Technologies and Expression Analysis (LTEA) Assay for Cytochrome P450 (CYP1A2) using HepaRG (AID 2283479)
Method in brief: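 Assesses CYP1A2 mRNA in human HepaRG liver cells after 48 h chemical exposure at up to 100 uM. Values come from qRT-PCR with bidirectional curve fitting relative to DMSO.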

[13] = read-out: cysteine-aspartic acid protease (CASP8), CASP8 (gene 841); experiment: LTEA_HepaRG_CASP8: Life Technologies and Expression Analysis (LTEA) Assay for cysteine-aspartic acid protease (CASP8) using HepaRG (AID 2283480)
Method in brief: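 qRT-PCR readout of CASP8 mRNA, normalized to three housekeeping genes, after 48 h chemical exposure of HepaRG cells; 8-point half-log series, top 100 uM, 0.5% DMSO vehicle. Bidirectional curve fitting against DMSO baseline.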

[14] = read-out: Cytochrome P450 (CYP2B6), CYP2B6 (gene 1555); experiment: LTEA_HepaRG_CYP2B6: Life Technologies and Expression Analysis (LTEA) Assay for Cytochrome P450 (CYP2B6) using HepaRG (AID 2283481)
Method in brief: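 Using 48 h treatment of HepaRG cells in serum-free induction medium, concentrations spanned half-log steps from 100 uM in 0.5% DMSO vehicle. CYP2B6 mRNA induction or loss is scored by qRT-PCR against DMSO.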

[15] = read-out: Cytochrome P450 2C19 (Homo sapiens) (UniProt P33261); experiment: LTEA_HepaRG_CYP2C19: Life Technologies and Expression Analysis (LTEA) Assay for CYP2C19 using HepaRG (AID 2283482)
Method in brief: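 Human HepaRG liver cells received test chemicals for 48 h (highest 100 uM, half-log dilutions in 0.5% DMSO). CYP2C19 mRNA induction or loss is read by multiplexed qRT-PCR and fitted in both directions versus vehicle.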

CYP2C9 (gene 1559) = experiment: LTEA_HepaRG_CYP2C9: Life Technologies and Expression Analysis (LTEA) Assay for CYP2C9 using HepaRG (AID 2283484)
Method in brief: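 HepaRG, 48 h dosing, 8-pt half-log series, top 100 uM, 0.5% DMSO vehicle. Read-out: CYP2C9 transcript by TaqMan qRT-PCR, housekeeping-normalized (ACTB/GAPDH/POLR2A). Gain or loss fitted vs DMSO baseline.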

CYP2E1 (gene 1571) = experiment: LTEA_HepaRG_CYP2E1: Life Technologies and Expression Analysis (LTEA) Assay for CYP2E1 using HepaRG (AID 2283485)
Method in brief: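 Assay uses 48 h exposure of HepaRG hepatic cells, eight concentrations to 100 uM. Expression of CYP2E1 is quantified by TaqMan qRT-PCR with ACTB, GAPDH and POLR2A normalization; curves fitted in both directions relative to vehicle.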

CYP2C8 (gene 1558) = experiment: LTEA_HepaRG_CYP2C8: Life Technologies and Expression Analysis (LTEA) Assay for CYP2C8 using HepaRG (AID 2283483)
Method in brief: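 HepaRG (human liver line), 48 h chemical exposure, 8-pt half-log series from 100 uM, 0.5% DMSO vehicle. Readout: CYP2C8 transcript by qRT-PCR, housekeeping-normalized. Bidirectional fit vs DMSO baseline.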

Sequence of Caspase-3 (Homo sapiens) (P42574 whole entry, looked up): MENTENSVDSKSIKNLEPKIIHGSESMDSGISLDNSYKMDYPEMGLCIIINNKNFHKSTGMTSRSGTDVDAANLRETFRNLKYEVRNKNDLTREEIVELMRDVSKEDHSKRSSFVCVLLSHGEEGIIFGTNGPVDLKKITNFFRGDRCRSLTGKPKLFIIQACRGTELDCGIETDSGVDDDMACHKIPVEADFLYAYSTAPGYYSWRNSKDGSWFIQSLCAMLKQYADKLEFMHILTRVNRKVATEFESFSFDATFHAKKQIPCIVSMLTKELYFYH
Sequence of Apoptosis regulator Bcl-2 (Homo sapiens) (P10415 whole entry, looked up): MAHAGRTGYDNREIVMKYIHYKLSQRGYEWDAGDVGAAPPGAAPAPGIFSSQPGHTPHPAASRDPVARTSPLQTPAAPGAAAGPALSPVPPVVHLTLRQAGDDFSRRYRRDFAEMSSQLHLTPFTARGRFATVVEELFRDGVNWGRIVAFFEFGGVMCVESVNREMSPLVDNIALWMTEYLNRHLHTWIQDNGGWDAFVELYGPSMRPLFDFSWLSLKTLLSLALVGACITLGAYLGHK
Sequence of Cytochrome P450 2C19 (Homo sapiens) (P33261 whole entry, looked up): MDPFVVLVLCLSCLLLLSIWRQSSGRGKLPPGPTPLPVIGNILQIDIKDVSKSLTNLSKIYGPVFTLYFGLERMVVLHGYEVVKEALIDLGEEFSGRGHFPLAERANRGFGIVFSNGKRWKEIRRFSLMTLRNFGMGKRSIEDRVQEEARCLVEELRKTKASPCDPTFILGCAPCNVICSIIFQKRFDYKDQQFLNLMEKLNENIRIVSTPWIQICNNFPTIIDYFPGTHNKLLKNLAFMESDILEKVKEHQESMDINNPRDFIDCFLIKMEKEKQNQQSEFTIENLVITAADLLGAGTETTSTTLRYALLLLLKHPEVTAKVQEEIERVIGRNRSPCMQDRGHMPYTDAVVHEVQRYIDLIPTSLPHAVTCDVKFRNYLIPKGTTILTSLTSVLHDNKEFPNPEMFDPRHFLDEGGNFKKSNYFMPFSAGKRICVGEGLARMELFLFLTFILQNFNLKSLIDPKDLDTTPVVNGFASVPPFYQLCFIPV

Clc1ccc(C(c2ccccc2Cl)C(Cl)(Cl)Cl)cc1 (configuration not stated)
outcome [1]: inactive
outcome [2]: inactive
outcome [3]: inactive
outcome [4]: inactive
outcome [5]: inactive
outcome [6]: inactive
AC50 [7]: 36.3 µM (active)
outcome (BCL2L11 (gene 10018)): inactive
AC50 [8]: 10.7 µM (active)
outcome [9]: inactive
outcome [10]: inactive
outcome (Caspase-3 (Homo sapiens)): inactive
outcome [11]: inactive
outcome [12]: inactive
outcome [13]: inactive
AC50 [14]: 0.213 µM (active)
AC50 [15]: 1.76 µM (active)
outcome (CYP2C9 (gene 1559)): inactive
AC50 (CYP2E1 (gene 1571)): 39.8 µM (active)

Oc1ccc(C(c2ccc(O)cc2)(C(F)(F)F)C(F)(F)F)cc1
outcome [1]: inactive
AC50 [2]: 83.8 µM (active)
AC50 [3]: 83 µM (active)
outcome [4]: inactive
outcome [5]: inactive
AC50 [6]: 81.6 µM (active)
outcome [7]: inactive
AC50 (BCL2L11 (gene 10018)): 78.9 µM (active)
outcome [8]: inactive
outcome [9]: inactive
outcome [10]: inactive
outcome (Caspase-3 (Homo sapiens)): inactive
outcome [11]: inactive
outcome [12]: inactive
outcome [13]: inactive
AC50 [14]: 92 µM (active)
AC50 [15]: 85.8 µM (active)
outcome (CYP2C9 (gene 1559)): inactive
AC50 (CYP2E1 (gene 1571)): 79.4 µM (active)

CO/C=C(/C(=O)OC)c1ccccc1COc1cccc(C(F)(F)F)n1
outcome [1]: inactive
AC50 [2]: 5.3 µM (active)
AC50 [3]: 5.39 µM (active)
outcome [4]: inactive
AC50 [5]: 9.44 µM (active)
outcome [6]: inactive
AC50 [7]: 4.93 µM (active)
AC50 (BCL2L11 (gene 10018)): 6.53 µM (active)
AC50 [8]: 9.59 µM (active)
AC50 [9]: 9.33 µM (active)
outcome [10]: inactive
outcome (Caspase-3 (Homo sapiens)): inactive
outcome [11]: inactive
AC50 [12]: 7.53 µM (active)
outcome [13]: inactive
AC50 [14]: 7.13 µM (active)
AC50 [15]: 8.79 µM (active)
AC50 (CYP2C8 (gene 1558)): 8.74 µM (active)
AC50 (CYP2C9 (gene 1559)): 8.81 µM (active)
AC50 (CYP2E1 (gene 1571)): 3.61 µM (active)

O=NN(c1ccccc1)c1ccccc1
outcome [1]: inactive
outcome [2]: inactive
AC50 [3]: 82.7 µM (active)
outcome [4]: inactive
outcome [5]: inactive
AC50 [6]: 11.8 µM (active)
outcome [7]: inactive
AC50 (BCL2L11 (gene 10018)): 50 µM (active)
AC50 [8]: 76.1 µM (active)
outcome [9]: inactive
AC50 [10]: 78.2 µM (active)
outcome (Caspase-3 (Homo sapiens)): inactive
outcome [11]: inactive
AC50 [12]: 50 µM (active)
outcome [13]: inactive
AC50 [14]: 10.6 µM (active)
AC50 [15]: 7.3 µM (active)
outcome (CYP2C8 (gene 1558)): inactive
AC50 (CYP2C9 (gene 1559)): 0.273 µM (active)
outcome (CYP2E1 (gene 1571)): inactive

O=S(=O)(O)C(F)(F)C(F)(F)C(F)(F)C(F)(F)C(F)(F)C(F)(F)F
outcome [1]: inactive
AC50 [2]: 6.58 µM (active)
outcome [3]: inactive
outcome [4]: inactive
outcome [5]: inactive
outcome [6]: inactive
outcome [7]: inactive
outcome (BCL2L11 (gene 10018)): inactive
AC50 [8]: 3.42 µM (active)
outcome [9]: inactive
outcome [10]: inactive
outcome (Caspase-3 (Homo sapiens)): inactive
outcome [11]: inactive
outcome [12]: inactive
outcome [13]: inactive
AC50 [14]: 24.6 µM (active)
AC50 [15]: 32 µM (active)
AC50 (CYP2C8 (gene 1558)): 50 µM (active)
AC50 (CYP2C9 (gene 1559)): 6.28 µM (active)
outcome (CYP2E1 (gene 1571)): inactive

CC(C)(O)C(=O)Nc1ccc([N+](=O)[O-])c(C(F)(F)F)c1
outcome [1]: inactive
outcome [2]: inactive
AC50 [3]: 0.0354 µM (active)
AC50 [4]: 0.0265 µM (active)
outcome [5]: inactive
outcome [6]: inactive
outcome [7]: inactive
AC50 (BCL2L11 (gene 10018)): 0.0415 µM (active)
AC50 [8]: 0.0349 µM (active)
outcome [9]: inactive
AC50 [10]: 0.0296 µM (active)
outcome (Caspase-3 (Homo sapiens)): inactive
outcome [11]: inactive
AC50 [12]: 0.0406 µM (active)
AC50 [13]: 0.0142 µM (active)
AC50 [14]: 44.3 µM (active)
outcome [15]: inactive
outcome (CYP2C9 (gene 1559)): inactive
AC50 (CYP2E1 (gene 1571)): 37.1 µM (active)
